According to PubChem BioAssay (EPA / NIEHS):
Calls of active or inactive are those of the source. Rule for the calls: active = hit-call score of the fitted dose curve at least 0.9, where 1 is the maximum; inactive = score below 0.9.

Columns and labels:
[1] = read-out: Interleukin-1 alpha (IL1a), IL1A (gene 3552); experiment: BSK_KF3CT_IL1a: BioMAP Diversity Plus: KF3CT Assay for Interleukin-1 alpha (IL1a) Biomarker Activity (AID 2283070); conditions: primary human keratinocytes with fibroblasts; actives raise or lower the signal
Method in brief: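 Human keratinocyte plus foreskin fibroblast primary co-culture, sampled 24 h after chemical dosing. IL-1a measured by ELISA; responses fitted bidirectionally against DMSO baseline (negative control), so gain or loss of signal both count.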

[2] = read-out: TIMP metallopeptidase inhibitor 2 (TIMP2), TIMP2 (gene 7077); experiment: BSK_KF3CT_TIMP2: BioMAP Diversity Plus: KF3CT Assay for TIMP metallopeptidase inhibitor 2 (TIMP2) Biomarker Activity (AID 2283071); conditions: primary human keratinocytes with fibroblasts; actives raise or lower the signal
Method in brief: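 Human primary keratinocyte/foreskin fibroblast co-culture dosed with chemical and sampled at 24 h. TIMP-2 levels quantified by ELISA; bidirectional fitting against DMSO negative control as baseline.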

[3] = read-out: Transforming growth factor beta 1 (TGFb1), TGFB1 (gene 7040); experiment: BSK_KF3CT_TGFb1: BioMAP Diversity Plus: KF3CT Assay for Transforming growth factor beta 1 (TGFb1) Biomarker Activity (AID 2283072); conditions: primary human keratinocytes with fibroblasts; actives raise or lower the signal
Method in brief: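 Human keratinocyte plus foreskin fibroblast primary co-culture, dosed with chemical for 24 h. TGF-b1 quantified by ELISA. Activity fitted bidirectionally against DMSO negative control as baseline.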

[4] = read-out: C-C motif chemokine 2 (Homo sapiens) (UniProt P13500); experiment: BSK_KF3CT_MCP1: BioMAP Diversity Plus: KF3CT Assay for Monocyte Chemoattractant Protein 1 (MCP1/CCL2) Biomarker Activity (AID 2283073); conditions: primary human keratinocytes with fibroblasts; actives raise or lower the signal
Method in brief: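 Human keratinocyte–foreskin fibroblast co-culture; MCP-1 measured by ELISA 24 h after dosing. Bidirectional fit vs DMSO; cytotoxicity tracked by SRB total protein in parallel cultures.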

[5] = read-out: Matrix Metallopeptidase 9 (MMP9), MMP9 (gene 4318); experiment: BSK_KF3CT_MMP9: BioMAP Diversity Plus: KF3CT Assay for Matrix Metallopeptidase 9 (MMP9) Biomarker Activity (AID 2283074); conditions: primary human keratinocytes with fibroblasts; actives raise or lower the signal
Method in brief: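 Keratinocyte plus foreskin fibroblast human primary skin co-culture was dosed with chemical and MMP-9 was quantified by ELISA 24 h later. Bidirectional curve fitting used DMSO as negative control and activity baseline.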

[6] = read-out: urokinase plasminogen activator (uPA), PLAU (gene 5328); experiment: BSK_KF3CT_uPA: BioMAP Diversity Plus: KF3CT Assay for urokinase plasminogen activator (uPA) Biomarker Activity (AID 2283075); conditions: primary human keratinocytes with fibroblasts; actives raise or lower the signal
Method in brief: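 Human keratinocyte plus foreskin fibroblast primary co-culture exposed to chemical for 24 h. uPA levels were quantified by ELISA, and activity was fitted bidirectionally against a DMSO negative-control baseline.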

CD40, CD40 (gene 958) [7] = experiment: BSK_LPS_CD40: BioMAP Diversity Plus: LPS Assay for CD40 Biomarker Activity (AID 2283076); conditions: primary human HUVEC with PBMC; actives raise or lower the signal
Method in brief: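 HUVEC plus PBMC co-culture stimulated with LPS; CD40 quantified by ELISA 24 h after compound dosing. Fitting was bidirectional relative to DMSO. SRB staining of parallel cultures flagged overt cytotoxicity.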

[8] = read-out: E-selectin (Homo sapiens) (UniProt P16581); experiment: BSK_LPS_Eselectin: BioMAP Diversity Plus: LPS Assay for Eselectin Biomarker Activity (AID 2283077); conditions: primary human HUVEC with PBMC; actives raise or lower the signal
Method in brief: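 Human umbilical vein endothelial cells co-cultured with PBMC under LPS stimulation; cell-surface E-selectin measured by ELISA 24 h after dosing. Change in either direction versus DMSO, with SRB total-protein staining in parallel cultures for cytotoxicity.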

[9] = BSK_LPS_SRB: Viability Assessment in the BioMAP Diversity Plus: LPS Assay (AID 2283079); conditions: primary human HUVEC with PBMC;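 note: total protein by sulforhodamine B absorbance as a cytotoxicity measure; measured one day after compound addition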
Method in brief: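 Co-culture of human umbilical vein endothelial cells and PBMC, read 24 h after dosing. Total protein by 0.1% SRB staining after 10% TCA fixation, absorbance at 560 nm; bidirectional fit against DMSO.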

[10] = read-out: Interleukin-1 alpha (IL1a), IL1A (gene 3552); experiment: BSK_LPS_IL1a: BioMAP Diversity Plus: LPS Assay for Interleukin-1 alpha (IL1a) Biomarker Activity (AID 2283080); conditions: primary human HUVEC with PBMC; actives raise or lower the signal
Method in brief: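 Human umbilical vein endothelial cells co-cultured with PBMC and stimulated with LPS; IL-1a measured by ELISA 24 h after dosing. Bidirectional fitting against DMSO; cytotoxicity checked by SRB staining in parallel cultures.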

[11] = read-out: Monocyte Chemoattractant Protein-1 (MCP1), CCL2 (gene 6347); experiment: BSK_LPS_MCP1: BioMAP Diversity Plus: LPS Assay for Monocyte Chemoattractant Protein-1 (MCP1) Biomarker Activity (AID 2283081); conditions: primary human HUVEC with PBMC; actives raise or lower the signal
Method in brief: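 Human umbilical vein endothelial cells co-cultured with PBMC, LPS-stimulated; secreted MCP-1 measured by ELISA 24 h after compound addition. Bidirectional curve fitting against DMSO baseline; SRB total-protein staining in parallel cultures for cytotoxicity.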

[12] = BSK_LPS_PGE2: BioMAP Diversity Plus: LPS Assay for Prostaglandin E2 (PGE2) Biomarker Activity (AID 2283082); conditions: primary human HUVEC with PBMC; actives raise or lower the signal
Method in brief: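 HUVEC plus PBMC co-culture stimulated with LPS; secreted PGE2 quantified by ELISA 24 h after chemical dosing. Activity fitted bidirectionally against DMSO as negative control and baseline; parallel SRB total-protein staining served as cytotoxicity check.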

[13] = read-out: Macrophage colony-stimulating factor (MCSF), CSF1 (gene 1435); experiment: BSK_LPS_MCSF: BioMAP Diversity Plus: LPS Assay for Macrophage colony-stimulating factor (MCSF) Biomarker Activity (AID 2283083); conditions: primary human HUVEC with PBMC; actives raise or lower the signal
Method in brief: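 HUVEC–PBMC co-culture, M-CSF measured by ELISA 24 h after chemical dosing. Fitted in both directions relative to DMSO as negative control; overt cytotoxicity assessed by SRB total-protein staining in parallel cultures.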

[14] = read-out: Tissue Factor, F3 (gene 2152); experiment: BSK_LPS_TissueFactor: BioMAP Diversity Plus: LPS Assay for Tissue Factor Biomarker Activity (AID 2283084); conditions: primary human HUVEC with PBMC; actives raise or lower the signal
Method in brief: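 Human umbilical vein endothelial cells co-cultured with PBMC were dosed with compound. Cell-surface CD142 was measured by ELISA 24 h later. Activity was fitted bidirectionally against DMSO, with SRB total-protein staining in parallel cultures for cytotoxicity.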

[15] = read-out: Tumor necrosis factor (Homo sapiens) (UniProt P01375); experiment: BSK_LPS_TNFa: BioMAP Diversity Plus: LPS Assay for Tumour Necrosis Factor alpha (TNFa) Biomarker Activity (AID 2283085); conditions: primary human HUVEC with PBMC; actives raise or lower the signal;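 for AC50: TNFa protein level quantified by ELISA in the co-culture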
Method in brief: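 Human umbilical vein endothelial cells co-cultured with PBMC were exposed to test chemical and TNFa measured by ELISA 24 h after dosing. Bidirectional curve fitting was done relative to DMSO as negative control and baseline.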

[16] = read-out: Vascular cell adhesion molecule 1 (VCAM1), VCAM1 (gene 7412); experiment: BSK_LPS_VCAM1: BioMAP Diversity Plus: LPS Assay for Vascular cell adhesion molecule 1 (VCAM1) Biomarker Activity (AID 2283086); conditions: primary human HUVEC with PBMC; actives raise or lower the signal
Method in brief: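 Human umbilical vein endothelial cells co-cultured with peripheral blood mononuclear cells under LPS stimulation were exposed to test chemical for 24 h. VCAM-1 levels were then measured by ELISA, with bidirectional curve fitting relative to DMSO as negative control and baseline.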

CD38, CD38 (gene 952) = experiment: BSK_SAg_CD38: BioMAP Diversity Plus: SAg Assay for CD38 Biomarker Activity (AID 2283087); conditions: primary human HUVEC with PBMC; actives raise or lower the signal
Method in brief: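 Fluorescence ELISA of cell-surface CD38 served as the read-out, with either increase or decrease fitted against DMSO controls. Cells were a human umbilical vein endothelium plus PBMC co-culture under SEB/TSST-1 stimulation, measured 24 h after dosing.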

CD40, CD40 (gene 958) [17] = experiment: BSK_SAg_CD40: BioMAP Diversity Plus: SAg Assay for CD40 Biomarker Activity (AID 2283088); conditions: primary human HUVEC with PBMC; actives raise or lower the signal
Method in brief: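 HUVEC plus PBMC co-culture, superantigen-activated, with CD40 read by ELISA 24 h after dosing. Curves fitted in both directions against DMSO. Overt cytotoxicity checked by parallel SRB total-protein staining.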

CD69, CD69 (gene 969) = experiment: BSK_SAg_CD69: BioMAP Diversity Plus: SAg Assay for CD69 Biomarker Activity (AID 2283089); conditions: primary human HUVEC with PBMC; actives raise or lower the signal
Method in brief: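 ELISA, fluorescence read-out: CD69 on human umbilical vein endothelial cell + PBMC co-culture, 24 h post-dosing. Gain or loss of signal fitted bidirectionally against DMSO baseline.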

Measured: AC50

Chain of E-selectin (Homo sapiens) (P16581 whole entry, looked up): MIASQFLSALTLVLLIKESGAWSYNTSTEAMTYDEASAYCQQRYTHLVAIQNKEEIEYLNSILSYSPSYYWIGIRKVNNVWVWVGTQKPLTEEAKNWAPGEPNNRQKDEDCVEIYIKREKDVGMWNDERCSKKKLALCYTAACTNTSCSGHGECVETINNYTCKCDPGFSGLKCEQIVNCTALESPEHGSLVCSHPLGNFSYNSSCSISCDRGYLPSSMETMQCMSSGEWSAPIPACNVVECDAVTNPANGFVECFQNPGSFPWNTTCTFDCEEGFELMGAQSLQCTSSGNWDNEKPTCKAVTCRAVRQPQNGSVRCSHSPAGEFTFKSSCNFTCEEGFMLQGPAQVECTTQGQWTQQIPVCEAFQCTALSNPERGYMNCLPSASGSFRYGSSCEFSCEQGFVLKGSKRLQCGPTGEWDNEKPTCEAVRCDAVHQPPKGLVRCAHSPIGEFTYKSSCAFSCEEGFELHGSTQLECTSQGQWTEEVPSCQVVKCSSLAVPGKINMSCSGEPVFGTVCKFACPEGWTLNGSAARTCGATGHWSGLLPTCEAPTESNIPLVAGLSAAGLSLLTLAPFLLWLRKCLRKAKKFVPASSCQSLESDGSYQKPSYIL
Chain of Tumor necrosis factor (Homo sapiens) (P01375 whole entry, looked up): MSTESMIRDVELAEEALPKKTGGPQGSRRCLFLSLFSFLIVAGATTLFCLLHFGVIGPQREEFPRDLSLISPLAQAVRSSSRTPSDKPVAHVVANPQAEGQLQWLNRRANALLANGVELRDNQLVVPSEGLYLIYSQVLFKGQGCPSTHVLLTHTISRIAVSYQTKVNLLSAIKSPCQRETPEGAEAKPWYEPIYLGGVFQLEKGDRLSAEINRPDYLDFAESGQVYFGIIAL

O=C1CN(N=Cc2ccc([N+](=O)[O-])o2)C(=O)N1
active: [16] 20 µM
inactive: all other assays above

Cc1nc(-c2ccccn2)ncc1C(=O)Nn1cc(C)c2cc(F)ccc21
not listed: [14]
inactive: all other assays above

CCCCN1C(=O)[C@@H]([C@H](O)C2CCCCC2)NC(=O)C12CCN(Cc1ccc(Oc3ccc(C(=O)O)cc3)cc1)CC2
inactive: all assays above

CCCOc1ccc(S(=O)(=O)N2CCN(CC)CC2)cc1-c1nc2c(CC)n(Cc3ccccn3)nc2c(=O)[nH]1
active: [15] 3.63 µM
not listed: [14]
inactive: all other assays above
